Most compounds without a hit are left out; they make up all but 2.9% or so of the library.
EPAC2 ant val = human EPAC2 antagonism, validation; Q8WZA2; hit rate 1.7% among 16,000; Potency, µM (highest dose often 112 µM), usual class: inhibitors; EPAC2 Rap1B BODIPY-GDP exchange, fluorescence; note: nearly all actives have a fitted effect of over 40% in size
Target sequence (Q8WZA2 whole entry, looked up): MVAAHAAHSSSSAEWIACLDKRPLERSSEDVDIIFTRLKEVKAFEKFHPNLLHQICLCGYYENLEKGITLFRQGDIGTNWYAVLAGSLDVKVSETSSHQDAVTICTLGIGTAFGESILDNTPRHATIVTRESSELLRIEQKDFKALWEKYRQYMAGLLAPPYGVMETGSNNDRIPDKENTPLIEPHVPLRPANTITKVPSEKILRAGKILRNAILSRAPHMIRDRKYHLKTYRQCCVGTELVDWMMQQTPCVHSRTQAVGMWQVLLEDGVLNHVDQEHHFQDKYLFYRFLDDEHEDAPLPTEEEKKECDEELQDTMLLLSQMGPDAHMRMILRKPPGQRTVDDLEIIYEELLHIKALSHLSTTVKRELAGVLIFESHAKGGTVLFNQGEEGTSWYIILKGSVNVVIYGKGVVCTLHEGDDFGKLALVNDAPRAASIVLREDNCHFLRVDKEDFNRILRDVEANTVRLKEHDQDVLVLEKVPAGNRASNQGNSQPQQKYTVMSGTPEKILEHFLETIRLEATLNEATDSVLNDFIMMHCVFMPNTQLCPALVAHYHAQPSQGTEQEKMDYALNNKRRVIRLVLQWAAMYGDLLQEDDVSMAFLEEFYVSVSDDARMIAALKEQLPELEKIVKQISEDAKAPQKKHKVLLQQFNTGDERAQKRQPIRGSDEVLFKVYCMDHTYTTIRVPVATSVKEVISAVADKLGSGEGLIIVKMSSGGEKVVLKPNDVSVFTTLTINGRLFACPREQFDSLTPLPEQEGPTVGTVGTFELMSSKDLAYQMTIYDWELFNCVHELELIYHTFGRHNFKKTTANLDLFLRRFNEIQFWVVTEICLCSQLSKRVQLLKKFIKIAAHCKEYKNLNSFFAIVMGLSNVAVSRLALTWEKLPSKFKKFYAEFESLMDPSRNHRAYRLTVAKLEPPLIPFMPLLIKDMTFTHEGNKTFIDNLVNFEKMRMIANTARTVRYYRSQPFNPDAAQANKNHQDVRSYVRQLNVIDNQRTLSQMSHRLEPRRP
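Fluorescent exchange read-out: 100 nM EPAC2 with 250 nM RAP1B–BODIPY-GDP and 50 uM GDP; BODIPY-GDP release lowers fluorescence. Read at 480/540 nm every 5 min for 30 min at room temperature; normalized to 6.5 mM cAMP.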
EPAC1 ag val = human EPAC1 agonism, validation | O95398 | EPAC1 Rap1b BODIPY-GDP exchange, fluorescence | Potency, µM, actives largely listed as activators | hit rate 1% among 16,000 | AID 1645883; note: nearly all actives have a fitted effect of over 70% in size
Large screens that a line does not name were inactive; ! = a repeat was not active. Calls come from the whole dose curve; as a rule, active = well fitted curve in the direction sought with a large enough effect; inconclusive = small, poorly fitted or top-dose-only effect, or another doubt; inactive = no such curve, though single readings can be large; an effect the other way counts as inactive or inconclusive.

N.N.N.N.N.N.N.N.N.N.N.N.N.N.O.O.[Ru+4].[Ru+5].[Ru+5]	EPAC2 ant val inconclusive
Cc1cc(N(C)C)c(C)cc1/C=C/c1ccnc2ccccc12	EPAC1 ag val 112µM
COCCn1c(=O)c(C)nc2cnc(Nc3cccc(OC)c3)nc21	none
COc1cc(CNC(=O)CCCC/C=C/C(C)C)ccc1O	EPAC2 ant val 40µM!
Cc1ccc2c(/C=C/c3c[nH]c4ccccc34)ccnc2c1C	EPAC1 ag val 100µM
CC(=O)N[C@@H]([C@@H](O)[C@H](O)[C@H](O)CO)[C@@H](O)CC(=O)C(=O)O	none
Cc1[nH]c2ccccc2c1/C=C/c1ccnc2ccccc12	EPAC1 ag val inconclusive
O=C(c1ccnc(-n2cnnn2)c1)N1CCOc2ccc(C(O)CCc3ccccc3)cc2C1 (stereo not given)	none
C=CC[N@@+]12CC[C@@]34c5ccccc5N5/C=C6/[C@H]7C[C@H]8[C@@]9(CC[N@@+]8(CC=C)C/C7=C/CO)c7ccccc7N(/C=C(/[C@@H](C[C@@H]31)/C(=C\CO)C2)[C@H]54)[C@@H]69	none
COc1ccccc1C1CN(CCNC(=O)c2cnsn2)Cc2ccccc2O1 (stereo not given)	none
CC[C@]1(c2ncc[nH]2)Cc2ccccc2O1	EPAC2 ant val 15.8µM
CC(C)C[C@@H](COc1ccccc1)N1CCN(Cc2ccccc2)CCC1=O	EPAC2 ant val 17.8µM
CCCS(=O)(=O)NCc1c(C)ncc2c1CCN(C(=O)c1cccc(Cl)c1F)C2	none
CO[C@H]1C[C@@H]2CC[C@@H](C)[C@@](O)(O2)C(=O)C(=O)N2CCCC[C@H]2C(=O)O[C@H]([C@H](C)C[C@@H]2CC[C@@H](O)[C@H](OC)C2)CC(=O)[C@H](C)C=C(C)[C@@H](O)[C@@H](OC)C(=O)[C@H](C)C[C@H](C)/C=C/C=CC=C1C	EPAC2 ant val inconclusive
CCCCC[C@H](O)CC(=O)CCc1ccc(O)c(OC)c1	none
CN(C)Cc1ccccc1-c1nc(N2CCOCC2)c2ccccc2n1	none
CN(C)c1ncc2nc(-c3ccc(F)cc3)c(=O)n(-c3ccccc3)c2n1	EPAC1 ag val 100µM
O=c1c(-c2cc(F)cc(F)c2)nc2cnc(N3CCNCC3)nc2n1Cc1ccc(F)cc1	EPAC2 ant val 50µM, EPAC1 ag val inconclusive
COc1ccc(SC[C@H](Cc2ccccc2)N2CC[C@@H](C)CCC2=O)cc1	EPAC2 ant val 39.8µM
CC(C)C[C@@H](CO)N1CCN(Cc2ccccc2)CCC1=O	EPAC2 ant val inconclusive
Cc1ccc(C(=O)N(Cc2cc3cccc(C)c3nc2N2CCC(O)CC2)C2CC2)cc1	none
Cc1cc2nc(N3CCCN(Cc4cccn4-c4ncccn4)CC3)nc(C)c2cc1C	none
CC(C)NC(=O)[C@@H]1C[C@@H](Sc2nc3ccccc3[nH]2)CN1C1Cc2ccccc2C1	none
COc1ncc2nc(CCc3ccccc3)c(=O)n(-c3ccccc3)c2n1	EPAC1 ag val inconclusive
COc1cccc(Nc2ncc3nc(-c4ccccc4)c(=O)n(C4CC4)c3n2)c1	none
COc1ccccc1N1CCN(c2nc(CNC(=O)c3sc(C)nc3C)nc3ccccc23)CC1	none
O=c1c(O)c(-c2cc(O)c(O)c(O)c2)oc2cc(O)cc(O)c12	EPAC2 ant val 35.5µM!
COCCn1c(=O)c(-c2ccc(F)cc2)nc2cnc(Nc3cccc(OC)c3)nc21	none
COc1cccc(Nc2ncc3nc(-c4cc(F)cc(F)c4)c(=O)n(C4CC4)c3n2)c1	EPAC1 ag val 100µM
COc1cc2cc3c4c(cc(OC)c(OC)c4c2cc1OC)CCN3C	EPAC2 ant val 50.1µM, EPAC1 ag val inconclusive
Cc1oc(-c2ccccc2NC(=O)C2CCC2)nc1CNC(=O)c1ccc(C#CC(C)(C)O)cc1	EPAC2 ant val inconclusive
Cc1nc(C)c(C(=O)NCc2nc(-c3cccc(NC(=O)c4ccccn4)c3)oc2C)s1	none
Nc1ccc2cc3ccc(N)cc3nc2c1	EPAC1 ag val 100µM
CCCN=C(N)NCCC[C@H](N)C(=O)O	none
COc1cccc(-c2nc3cc(SC)ccc3cc2CN(C(=O)c2sccc2C)C2CC2)c1	EPAC2 ant val 40µM, EPAC1 ag val inconclusive
Cc1cnc(-n2ncc(C(=O)NCCc3cccnc3)c2C)nc1-c1cccs1	EPAC2 ant val inconclusive
CCOC(=O)N1CCC(=C2c3ccc(Cl)cc3CCc3cccnc32)CC1	EPAC2 ant val 35.5µM!
Cc1ncc2c(c1CNS(=O)(=O)c1cccs1)CCN(C(=O)/C=C/c1cc(F)cc(F)c1)C2	none
Clc1cccc(C(c2ccc3nc[nH]c3c2)n2ccnc2)c1 (stereo not given)	none
COc1cccc(Cn2c(=O)c(-c3cccs3)nc3cnc(Nc4cccc(OC)c4)nc32)c1	EPAC1 ag val 112µM
CN(C)CCCN1c2ccccc2Sc2ccc(Cl)cc21	none
Oc1cc(O)c2c(c1)O[C@H](c1ccc(O)c(O)c1)[C@@H](O)C2	none
OCC(S)CS (stereo not given)	none
COc1ccc(OC)c2c(/C=C/c3c[nH]c4ccccc34)ccnc12	none
O=C(O)[C@H](O)[C@@H](O)[C@H](O)[C@H](O)CO	none
CSc1nc(C(=O)N2CCc3c(cnc(C)c3CNC(=O)c3ccc4c(c3)OCO4)C2)cs1	none
C[C@@H](O[C@H]1OCCN(Cc2n[nH]c(=O)[nH]2)[C@@H]1c1ccc(F)cc1)c1cc(C(F)(F)F)cc(C(F)(F)F)c1	EPAC2 ant val 50.1µM
CCOc1ccccc1CN1CCCC(c2nc(C)ncc2-c2ccc(F)cc2)C1 (stereo not given)	none
CN1CCN(CCCN2c3ccccc3Sc3ccc(C(F)(F)F)cc32)CC1	EPAC2 ant val 56µM!
CC[C@@H](C(=O)O)[C@@H]1O[C@@H]([C@@H](C)[C@H](O)[C@H](C)C(=O)[C@H](CC)[C@H]2O[C@]3(C=C[C@@H](O)[C@]4(CC[C@@](C)([C@H]5CC[C@](O)(CC)[C@H](C)O5)O4)O3)[C@H](C)C[C@@H]2C)[C@@H](C)C[C@@H]1C	none
CCCC(=O)NCCc1c2n(c3ccc(OC)cc13)CCCc1ccccc1-2	EPAC2 ant val 14.1µM
CN(C)c1ncc2nc(CCc3ccccc3)c(=O)n(-c3ccccc3)c2n1	EPAC1 ag val 112µM
COc1ccc2ccccc2c1CN1CCC2(CCC(CNC(=O)c3ccccc3)O2)CC1 (stereo not given)	none
CN(C)c1ncc2nc(-c3ccc(F)cc3)c(=O)n(CCc3ccccc3)c2n1	none
CCCN(CCC)c1ccc(/C=C/c2ccnc3ccccc23)cc1	EPAC1 ag val 100µM
CC(O)[C@H]1CC[C@H]2[C@@H]3CC[C@@H]4C[C@@H](O)CC[C@]4(C)[C@H]3CC[C@]12C (stereo not given in full)	none
CC[C@@]1(O)C(=O)OCc2c1cc1n(c2=O)Cc2cc3c(CN(C)C)c(O)ccc3nc2-1	EPAC1 ag val 112µM
COc1ccc(CN2CCc3nnc(CCc4ccccc4)n3CC2)c(OC)c1C	none
COC(=O)C1CCCCN1Cc1nc(N2CCCN(C(C)=O)CC2)c2ccccc2n1 (stereo not given)	none
CN1CC(O)C2=CC(=O)C(=O)C=C21 (stereo not given)	EPAC2 ant val 79.4µM
CN1CCC(=C2c3ccccc3CCc3cccnc32)CC1	none
Cc1ccc2ccccc2n1	none
CCC(=O)O[C@H]1[C@H](O[C@@H]2[C@@H](C)[C@H](O[C@H]3C[C@@](C)(OC)[C@@H](O)[C@H](C)O3)[C@@H](C)C(=O)O[C@H](CC)[C@@](C)(O)[C@H](O)[C@@H](C)C(=O)[C@H](C)C[C@@]2(C)O)O[C@H](C)C[C@@H]1N(C)C	EPAC2 ant val 32µM

Source: PubChem BioAssay (National Center for Advancing Translational Sciences (NCATS))
